Sampled rows, rich in hits. Any-hit rate of the full collection: about 12%.
Arbovirus inh: antivirals against arbovirus infection, primary screen, cell-based, full library, 10K replicate subset; arbovirus infection cell-based antiviral screen; inhibition, % at 10 µM; 200,000 compounds, 0.37% hits; AID 1251, 2008; in the data active = inhibition above about 30%
CHOP inh: inhibitors of CHOP promoter induction, primary screen, cell-based, unfolded protein response, luciferase reporter. CHO-K1 CHOP-promoter luciferase, tunicamycin-induced, 15-18 h. inhibition, % at 10 µM. 220,000 compounds, 3.8% hits;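 active = compounds that reduced the stress-induced luciferase reporter signal by more than about 70% of percent inhibition, limit read from the data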;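 note: 0% = tunicamycin plus vehicle and 100% = wells without tunicamycin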
WT yeast gro inh: growth inhibition of WT strain, primary screen, mitochondrial fusion inhibitor project, WT and mutant strains, chemical genetic; mitochondrial fusion phenotypic screen; inhibition, % at 10 µM; 190,000 compounds, 2.1% hits; in the data active = inhibition above about 58%; tested in S. cerevisiae
Lmaj promast: Leishmania major promastigote growth inhibition, primary screen; Leishmania major promastigotes, resazurin fluorescence viability; inhibition, % at 10 µM; 200,000 compounds, 9% hits; AID 1063, 2008; in the data active = inhibition above about 50%;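 note: promastigotes grown with compound for 44 hours at 28 °C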
Numbers without * were called inactive; . = not tested or not shown.

SMILES	Arbovirus inh	CHOP inh	WT yeast gro inh	Lmaj promast
CCC(CC)NCc1ccc2c(c1)c1ccccc1n2CC	-29.9	8.4	47.8	95.5*
Cc1ccc(N2C(=O)c3cccc4c(Oc5ccccc5[N+](=O)[O-])ccc(c34)C2=O)c(C)c1	-1.2	41.7	3.1	97.4*
Nc1c(C(=O)Nc2ccccc2F)sc2nc(-c3ccco3)ccc12	-2.5	0.2	-2.9	0.7
O=C(c1ccc(Cl)cc1)c1c[nH]c(C(=O)C(Cl)(Cl)Cl)c1	-40.5	36.2	82.5*	85.8*
CC(N)=NCCC[C@H](N)C(=O)O	.	0.8	.	.
CCOC(=O)c1c(NC(=O)CSc2nncs2)sc(C)c1-c1ccccc1	-6.8	32.7	19.8	75.5*
CN(C)S(=O)(=O)c1ccc(C(=O)OCc2nnc(-c3ccccc3)o2)cc1	.	-11.9	.	.
COc1ccc(/C=C\C(=O)c2c(O)ccc3c(C)cc(=O)oc23)cc1	-26.8	16.6	4.6	99.8*
COc1cc(C=O)ccc1OCCSc1ccc(C)cc1	1.0	66.6	-26.1	0.0
c1ccc(-c2ccccc2OCCOCCN2CCc3ccccc3C2)cc1	13.2	11.4	44.5	76.8*
COc1ccccc1NC(=O)c1ccc(-c2nn(C)c(=O)c3ccccc23)cc1	-0.8	12.5	-16.3	-1.5
CCOC(=O)c1ccc(NC(=O)CCc2nc(-c3ccccc3)no2)cc1	9.4	78.6*	30.5	1.7
CCN(CC)CCOCCOC(=O)C1(c2ccccc2)CCCC1	.	-9.3	.	.
CCCCCCCSc1nnc(-c2ccccc2N)c(=O)[nH]1	4.2	3.3	79.1*	-7.7
Cc1ccccc1C(=O)NNC(=O)CSc1nc2ccccc2c(=O)[nH]1	.	0.8	.	.
CC1=C(C(=O)N2CCOCC2)C(c2ccc(C)cc2)NC(=S)N1 (centres undefined)	5.3	1.3	-6.3	-5.6
Cc1c(C(=O)Nc2ccc3c(c2)OCO3)sc2ncn(CC(=O)N3CC(C)CC(C)C3)c(=O)c12 (centres undefined)	-5.0	14.4	-7.2	-10.2
O=C(c1cc(-c2ccccn2)nc2c(Cl)cccc12)N1CCN(S(=O)(=O)c2ccccc2)CC1	4.6	-39.6	2.0	80.7*
CCOC(=O)C1CCCN(S(=O)(=O)c2cc(OCC(N)=O)c(C)cc2Cl)C1 (centres undefined)	1.9	20.2	1.4	-2.1
CC(C)c1ccc(NC(=O)COc2ccccn2)cc1	8.0	-28.2	16.0	1.3
CC(C(=O)N1CCCCCC1)c1ccc([N+](=O)[O-])cc1 (centres undefined)	1.0	23.6	-0.4	-0.9
CCn1c(C)nc2cc(C(=O)N/N=C/c3cccc(OC)c3O)ccc21	-16.3	46.0	11.9	93.9*
COc1ccc(CCN2C(=S)N(C)C(=O)C2CC(=O)Nc2ccc(F)cc2)cc1 (centres undefined)	.	2.8	.	.
Cc1ccccc1Nc1nc(N)nc(COC(=O)c2cccc(S(=O)(=O)NCc3ccccc3)c2)n1	0.6	9.5	-14.3	42.9
Cc1ccc2nc(SCC(=O)Nc3cc(C(C)(C)C)nn3-c3ccccc3)[nH]c2c1	-11.3	72.3*	12.4	19.1
SMILES	Arbovirus inh	CHOP inh	WT yeast gro inh	Lmaj promast
CCN(CC)CCCOC(=O)C1(c2ccccc2)CCCC1	-16.2	20.4	1.0	99.1*
CCCCc1c(O)nc(SCC(=O)c2ccccc2)n(-c2ccccc2)c1=O	.	-6.7	.	.
CC(C)CC(=O)NC(Nc1ccccc1F)C(Cl)(Cl)Cl (centres undefined)	9.0	53.0	-3.4	63.0*
CCOC(=O)c1c(/N=C/N(C)C)sc(C)c1C	-1.2	-4.2	-20.7	3.4
COc1ccc(-c2nc3ccccn3c2/N=C/c2ccc(OC)c(OC)c2)cc1O	2.7	11.4	-4.1	60.1*
CCn1ncc(Br)c1C(=O)Nc1nccs1	-1.3	76.9*	-1.6	-7.7
CCOc1ccc(-c2cc(NC(=O)Cn3ncc4c3-c3ccccc3OC4)on2)cc1OCC	0.5	99.7*	8.8	10.6
COc1ccc(C(C(=O)NC2CCCC2)N(C(=O)c2snc(-c3ccc(F)cc3)c2N)c2ccc(F)cc2)cc1 (centres undefined)	-18.4	46.6	-12.3	71.0*
COc1cc(CNCCO)ccc1OC1CCCC1	2.4	24.8	13.4	36.4
O=C(Nc1ccc(/C=C/c2nc3ccccc3o2)cc1)c1cccc(C(F)(F)F)c1	-3.5	92.9*	17.6	-5.1
CC(C)(C)NC(=O)c1cccc(NC(=O)CSc2ccc(Cl)cc2)c1	-7.1	24.3	0.0	91.2*
C=CCn1c(C)cc(C(=O)COc2ccc(C)nc2[N+](=O)[O-])c1C	-6.8	33.1	-6.7	-0.2
COc1ccc(/C=C2\CCc3ccccc3C2=O)cc1Cn1cccn1	-9.3	27.3	51.6	86.4*
CCN(CC)CCNc1c2c(c(C#N)c3nc4ccccc4n13)CCCC2	-5.5	-17.8	54.7	95.5*
Cc1ccc(C(=O)c2cnc3ccccc3c2-c2ccccc2)cc1	-5.5	60.4	-6.2	57.1*
C/C(=N\NC(=O)c1ccc(NS(=O)(=O)c2cccs2)cc1)c1ccc2c(c1)OCO2	0.7	0.6	-1.2	73.6*
Cc1nc(CN(C)C(=O)c2cc(COc3ccc4ncccc4c3)on2)cs1	25.2	50.9	-17.2	13.9
CC[n+]1ccc(/C=C2\Sc3ccccc3N2CCCS(=O)(=O)[O-])c2ccccc21	7.2	-10.0	8.7	4.9
Cc1nn(-c2ccc(F)cc2)c(C)c1/C=C/C(=O)N1CCNC(=O)C1	2.9	27.4	-20.3	4.5
COc1ccc(NC(=O)C2CC(=O)N/C(=N/NC(=O)c3ccc(Cl)cc3)S2)cc1 (centres undefined)	.	13.5	.	.
CC#CC[N+](C)(C)CCCCCCCCCCCC	-15.1	15.9	83.3*	100.5*
c1ccc(CCNc2ccnc3cc4ccccc4cc23)cc1	-32.2	39.4	63.4	100.5*
O=C(NC1CC1)C1CCN(C2CCN(C(=O)/C=C/c3cccs3)CC2)CC1	-1.7	-0.4	2.1	87.5*
Nc1nonc1-c1nc2ccccc2n1Cc1ccc(Cl)cc1	8.0	5.7	-7.4	-10.8
Cc1ccc(C)c(NS(=O)(=O)c2ccc(NC(=O)CSc3ccc(Cl)cc3)cc2)c1	8.9	94.3*	12.2	49.6
SMILES	Arbovirus inh	CHOP inh	WT yeast gro inh	Lmaj promast
COc1ccc(-c2cnnn2-c2ccc(NC(=O)c3ccc(S(=O)(=O)N4CCCCC4)cc3)cc2)cc1	-0.5	62.2	8.2	98.8*
CC(Oc1ccc(Cl)cc1Cl)C(=O)NCCCCc1ccccc1 (centres undefined)	21.2	50.1	61.2*	5.3
Cc1cccc(CS(=O)(=O)Cc2ccc(C(=O)NCc3cccs3)o2)c1	1.6	12.1	-10.8	17.6
c1ccc(-c2nnsc2-c2ncc[nH]2)cc1	5.0	-3.0	-1.3	-5.3
CN(C)c1nc2ccc(OCCN3CCCCC3)cc2s1	-4.1	-8.0	1.1	59.6*
CCOC(=O)c1sc(Nc2nc3c(F)cccc3s2)cc1C	3.7	38.0	2.1	78.1*
Cc1[nH]c2ccccc2c1C1C(c2ccccc2)=NN=C(C(C)C)N1O (centres undefined)	-6.5	71.6*	1.4	6.1
CCO[C@H]1OC(C(=O)NCc2ccccc2)=C[C@@H](c2ccc(C(F)(F)F)cc2)[C@@H]1CCCO	-20.1	3.5	27.0	53.2*
COCCNC(=O)NC12CC3CC(CC(C3)C1)C2	9.8	-2.0	-6.2	12.3
CCOC(=O)c1c(C)n(C)c2ccc(OCC(O)CN3CCN(C)CC3)cc12 (centres undefined)	7.4	52.7	7.9	75.9*
Cc1ccc(CCNC(=O)CCc2nc3ccccc3[nH]2)cc1	7.9	46.6	-8.3	35.9
COc1ccccc1NC(=S)NCCC(c1ccccc1)c1ccccc1	13.7	40.7	70.6*	18.5
Cc1ccc2oc(=O)cc(CN3CCN(C/C=C/c4ccccc4)CC3)c2c1	.	-6.7	.	.
